# Shown are actives, neighbours in structure and some others; about 6.8% of the full set was active somewhere.
# A340 absorber: compound light absorbance at 340 nm, profiling panel, artefact control, biochemical, MLSMR library, data from PS, PMK, MK assays. 65,000 tested, under 10 active. compound absorbance at 340 nm, fold over control. fold change at 10 µM. AID 708, 2007;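 active = at 10 µM dose, initial 340 nm absorbance at least 2 fold that of control wells; inactive = change under 2 fold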;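 also: initial absorbance extrapolated from kinetic A340 decline of NADH oxidation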
# Autofluor 339: intrinsic fluorescence of library compounds, ex339/em460 – biochemical, MLSMR library, data from DPM-DC assay, artefact control, profiling panel; fluorescence fold increase at 10 µM; compound autofluorescence, ex339/em460 nm, NADH buffer; hits give high values; 1 = no-compound wells, NADH background; 65,000 compounds, 5.5% hits; AID 709, 2007;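 active = at 10 µM, mean starting fluorescence two-fold or more over control wells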;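 also: signal is the first read of a kinetic run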
# Spn PMK inh: S. pneumoniae PMK inhibitors, primary screen, biochemical, mevalonate pathway, pilot trial included | 65,000 compounds, 0.49% hits | inhibition, % at 10 µM | phosphomevalonate kinase (Streptococcus pneumoniae D39) | purified PMK, PK/LDH-coupled NADH absorbance 340 nm;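 active = top-ranked compounds by inhibition in the single 10 µM screen, taking a fixed number of the strongest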;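 also: 0% = full reaction with DMSO carrier and 100% = background rate without enzyme reaction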
# NADH enzymes: inhibitors of PK/LDH coupling enzymes, profiling panel, artefact control, biochemical, MLSMR library; coupled PK/LDH NADH assays, four targets; IC50, µM (highest dose often 10 µM), without a hit: at the top dose inhibition; 65,000 compounds, 0.02% hits; AID 774, 2007;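 active = single-dose screening hits from any of four coupled enzyme assays that gave an IC50 when retested across doses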;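 also: the DPM-DC format reads NADH fluorescence rather than 340 nm absorbance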
# Spn DPM-DC inh: S. pneumoniae DPM-DC inhibitors, primary screen, biochemical, PK/LDH-coupled NADH fluorescence | 65,000 compounds, 0.49% hits | AID 556, 2006 | calls only at 10 µM | purified DPM-DC | diphosphomevalonate decarboxylase (Streptococcus pneumoniae D39);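 active = the 320 compounds with the highest percent inhibition in the single-dose primary screen, excluding strongly autofluorescent ones, cut at about 32% in these data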;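 also: kinetic rate of NADH fluorescence loss reporting ADP formed by the decarboxylase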
# MK inhibit: S. pneumoniae MK inhibitors, primary screen, biochemical, PK/LDH-coupled NADH absorbance; inhibition, % at 10 µM; mevalonate kinase [Streptococcus pneumoniae D39]; purified MK, PK/LDH-coupled NADH absorbance 340 nm; 65,000 compounds, 0.48% hits;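 active = ranked among the strongest by inhibition in the single 10 µM screen, a fixed top-ranked set picked for dose follow-up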
# Starred values were filed as active, the others as inactive; i = inactive; / = not tested or not shown; + = active, no number; [ ] = remark or other dose.
SMILES,A340 absorber,Autofluor 339,Spn PMK inh,NADH enzymes,Spn DPM-DC inh,MK inhibit
Cn1c(-c2ccccc2)cc(=O)c2ccccc21,1.04,1.05,2.0,2.0%,i,10.0
O=C(Nc1cccc(F)c1)c1ccc2c(c1)OCO2,1.01,1.06,8.0,4.0%,i,18.0
COc1ccc(CSc2nnc3n(C)c(=O)c4c5c(sc4n23)CCCC5)cc1,0.98,1.08,7.0,3.0%,i,2.0
Brc1ccc(-c2nc3ccccc3s2)s1,1.06,2.23*,8.0,3.0%,i,0.0
CC(=O)Oc1ccc2cc(-c3nc4ccccc4n3C)c(=O)oc2c1,1.15,2.14*,0.0,3.0%,/,6.0
O=C(Nc1ccc2oc(-c3ccncc3)nc2c1)c1cccs1,1.04,1.99,5.0,2.0%,/,4.0
Cc1ccc(S(=O)(=O)N(C)CC(=O)N2CCCc3ccccc32)cc1,1.01,1.12,6.0,5.0%,i,7.0
Cc1cc(N2CCC(C)CC2)n2nc(C)c(-c3ccccc3)c2n1,1.04,2.39*,11.0,5.0%,i,2.0
CCOC(=O)c1ccc(NS(=O)(=O)c2cnc[nH]2)cc1,0.97,1.04,5.0,5.0%,i,10.0
CCOc1ccc(-c2nc(C#N)c(NC3CC3)o2)cc1,1.02,3.84*,17.0,15.0%,/,13.0
CCOC(=O)CNc1c(-c2ccc(F)cc2)nc2cnccn12,1.11,2.27*,18.0,13.0%,/,8.0
COc1ccc(-c2cn3cccnc3n2)cc1NC(=O)c1ccc(Br)o1,1.1,5.29*,14.0,8.0%,/,1.0
NS(=O)(=O)c1cc2c(cc1Cl)NC=NS2(=O)=O,1,1.04,0.0,2.0%,i,2.0
Cc1cc(N2CCC(N(C)C3CCCC3)CC2)nc2cc(O)ccc12,1.16,2.17*,7.0,6.0%,/,5.0
COC(=O)c1cc(OC)c(OC)cc1NC(=O)c1oc2ccccc2c1C,1.07,2.46*,5.0,16.0%,+,9.0
CC(C)c1nc2oc3c(NCC4CCCO4)ncnc3c2c2c1CCC2 (centres undefined),1.06,2.4*,12.0,10.0%,i,4.0
COc1ccc(C(=O)Nn2cc3c(c2-c2ccccc2)c(=O)n(C)c(=O)n3C)cc1,1.08,1.37,3.0,2.0%,i,2.0
c1ccc(-c2noc(-c3ccco3)n2)nc1,1.04,1.09,11.0,9.0%,i,10.0
CC1=C(C#N)C(c2cccnc2)C2=C(CC(C)(C)CC2=O)N1 (centres undefined),1.08,2.08*,14.0,11.0%,/,7.0
Brc1ccccc1Cn1c(-c2cncs2)nc2ccccc21,1.05,1.11,0.0,0.0%,i,0.0
CSC1=NCCN1C(=O)Cc1cccs1,1.03,1.04,0.0,2.0%,i,2.0
Cc1cc2nc(-c3ccc(NC(=O)C(C)C)cc3)oc2cc1C,1.13,2.19*,0.0,0.0%,/,0.0
CCN1c2ccccc2-c2nc3ccccc3n2C1c1ccccn1 (centres undefined),1.02,3.79*,5.0,8.0%,/,10.0
CN1CCN(S(=O)(=O)c2cccc(S(=O)(=O)c3ccc(Cl)c(Cl)c3)c2)CC1,1.05,1.1,25.0*,13.0%,i,13.0
Cc1cc2c(C)cc(=O)oc2c2c1NCCC2,1.14,3.61*,1.0,7.0%,/,12.0
SMILES,A340 absorber,Autofluor 339,Spn PMK inh,NADH enzymes,Spn DPM-DC inh,MK inhibit
COc1cccc(-c2cn3nc4c(nc3n2)CCCC4)c1,1.04,2.63*,11.0,11.0%,i,6.0
COc1ccc(C2=CC(c3ccc(C)cc3)n3nnnc3N2)cc1 (centres undefined),1.05,1.34,10.0,3.0%,i,0.0
CN1CCN(C(=O)CSc2nc(-c3cccs3)ccc2C#N)CC1,1.15,2.3*,0.0,7.0%,/,13.0
Cc1ccc2[nH]c3c(c2c1)CCc1cn[nH]c1-3,0.99,1.84,12.0,6.0%,i,3.0
CCOC(=O)Cc1c(C)c2c(C)nn(-c3ccccc3)c2oc1=O,1.11,2.28*,0.0,6.0%,i,0.0
CCCCOC(=O)c1ccc(NC(=O)c2cnc3n(c2=O)CCS3)cc1,1.07,2*,10.0,5.0%,i,2.0
COC(=O)C1=C(C)NC(C)=C(C(=O)OC)C1c1cn(-c2ccccc2)nc1-c1ccco1,1.07,1.5,0.0,9.0%,i,11.0
N#Cc1nc(-c2cccc3ccccc23)oc1NCCN1CCOCC1,1.07,3.63*,15.0,14.0%,/,13.0
Cc1ccc(OCCn2c(C)c(/C=N/n3cnnc3)c3ccccc32)cc1,1.11,0.98,0.0,15.0%,+,9.0
CCCCCn1c(C(C)NC(=O)CCC)nc2ccccc21 (centres undefined),1.03,1.03,0.0,3.0%,i,5.0
Cc1cc(C)n2nc(NCc3cccc(Br)c3)nc2n1,1.07,3.64*,11.0,10.0%,/,8.0
Cc1nc2[nH]c(=O)c3c(n2n1)NC1=C(C(=O)CC(C)(C)C1)C3c1ccc(F)cc1 (centres undefined),1.08,3.78*,8.0,5.0%,/,1.0
COc1ccc2nc(NC(=O)c3ccc(-n4nc(C)cc4C)cc3)sc2c1,1.03,5.11*,18.0,11.0%,/,4.0
Cc1ccc(-c2ccc(=O)n(CCC(=O)NCCN3CCCCC3C)n2)cc1 (centres undefined),0.99,1.17,13.0,2.0%,i,7.0
Cc1nn(-c2ccccc2)c2sc(C(=O)N3CCOCC3)cc12,1.01,1.07,7.0,1.0%,i,3.0
COc1cc2[nH]c3c(=O)n(CCN(C(C)C)C(C)C)cnc3c2cc1OC,1.01,2.45*,9.0,3.0%,/,0.0
CCOC(=O)Nc1nnc(CCc2ccccc2)s1,1.05,2.64*,9.0,8.0%,i,7.0
Cc1cc(-c2ccccc2)n(-c2ccc(C(=O)N3CCN(c4ncccn4)CC3)cc2)n1,1.06,1.19,1.0,2.0%,i,6.0
Cc1ccc(-c2nc3nc4ccccc4nc3n2Cc2ccco2)cc1,1.13,2*,13.0,12.0%,i,10.0
CCc1cc2c(=O)c(-c3nc4ccccc4[nH]3)coc2cc1OC(=O)N1CCOCC1,1.03,1.34,6.0,5.0%,+,0.0
Cc1c(C(=O)Nc2ccc(-n3cnnn3)cc2)oc2ccccc12,1.06,3.77*,10.0,12.0%,/,13.0
CC1CCCC(NC(=O)c2ccc3c(=O)n(CC4CCCO4)c(=O)[nH]c3c2)C1C (centres undefined),1.01,1.74,5.0,4.0%,i,7.0
